Compound activity: PubChem, National Center for Advancing Translational Sciences (NCATS)
USP1 inh: blocks the human USP1/UAF1 deubiquitinase complex; O94782; recombinant USP1/UAF1, Ub-Rhodamine cleavage fluorescence; Potency, µM (highest dose often 57.1 µM), actives largely listed as inhibitors; hit rate 0.23% among 390,000; AID 743255; note: nearly all actives have a fitted effect of over 60% in size
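1 nM enzyme complex + cpd, 15 min RT; start with Ub-Rho 150nM final; kinetic fluorescence ex 480/em 540, 6 reads q60 s. Buffer 50mM HEPES pH 7.8, 0.5mM EDTA, 0.1 mg/ml BSA, 1mM TCEP, 0.01% Tween-20.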
IL1B secr inh: blocks inflammasome-driven IL-1 beta release; THP-1 LPS/ATP IL-1B secretion, AlphaLISA, 16 h; hits give low values; activity change, % at 57.5 µM; hit rate 4.7% among 360,000; AID 743279; in the data active = activity change below about -50%; inconclusive = mostly about -30% to -49%
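THP-1 cells pretreated 1 hr with compounds (up to 57.5 uM final), then stimulated with LPS (250 ng/mL final) plus ATP (1.25 mM final); secreted IL-1B measured by AlphaLISA after 16 hr, decreased signal indicating inhibition.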
ATXN2 expr inh: reduces ATXN2 reporter expression in HEK-293 cells; HEK-293 ATXN2-luciferase reporter, luminescence, 24 h; Potency, µM (doses to about 57 µM), hits mostly inhibitors; hit rate 0.72% among 360,000; AID 1745845; note: nearly all actives have a fitted effect of over 55% in size
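ATXN2-luciferase reporter cells (luciferase flanked by upstream and downstream ATXN2 gene portions) were treated 24 h at 37 °C with compounds at up to 57 uM. SteadyGlo luminescence gave expression; GF-AFC fluorescence gave viability.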
USP2a block: inhibitors of human ubiquitin-specific protease USP2a. O75604. USP2 core, Ub-CHOP2 coupled fluorogenic reporter, 485/531. Potency, µM (top dose mostly 38.3 µM), usual class: inhibitors. hit rate 0.01% among 330,000. AID 463254
Target sequence (O75604 whole entry, looked up): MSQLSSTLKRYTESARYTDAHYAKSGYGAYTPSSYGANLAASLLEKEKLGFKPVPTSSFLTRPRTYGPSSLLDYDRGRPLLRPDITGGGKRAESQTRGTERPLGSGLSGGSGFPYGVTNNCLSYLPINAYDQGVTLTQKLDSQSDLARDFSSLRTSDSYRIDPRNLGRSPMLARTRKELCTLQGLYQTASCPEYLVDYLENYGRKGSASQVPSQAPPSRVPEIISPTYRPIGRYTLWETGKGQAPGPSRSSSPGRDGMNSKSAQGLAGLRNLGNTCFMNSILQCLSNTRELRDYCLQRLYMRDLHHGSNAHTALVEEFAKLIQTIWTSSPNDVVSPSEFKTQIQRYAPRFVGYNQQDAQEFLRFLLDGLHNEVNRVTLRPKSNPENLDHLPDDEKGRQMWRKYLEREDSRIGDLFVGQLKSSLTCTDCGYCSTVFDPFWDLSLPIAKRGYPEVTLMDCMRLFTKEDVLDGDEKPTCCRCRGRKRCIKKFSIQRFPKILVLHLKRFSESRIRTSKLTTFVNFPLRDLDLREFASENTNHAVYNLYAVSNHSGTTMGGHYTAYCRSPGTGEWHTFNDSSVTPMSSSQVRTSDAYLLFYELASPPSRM
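USP2 core (10nM final) preincubated 30min RT with compound in 20mM Tris-HCl pH 8.0, 2mM CaCl2, 2mM beta-mercaptoethanol, 0.05% CHAPS; 25nM Ub-CHOP2 plus 25nM reporter substrate added, fluorescence (Ex485/Em531) read after 60min.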
ATXN viability: viability counter-screen for ATXN expression inhibitors | hit rate 0.49% among 400,000 | Potency, µM (series often up to 56.7 µM), actives largely listed as cytotoxic | S2 cells (HEK-293 line with an ATXN2-luciferase reporter) viability, CellTiter-Fluor protease fluorescence, 24 h; note: nearly all actives have a fitted effect of over 40% in size
A number is an active result; - = inactive; ? = inconclusive; . = not tested or not shown; ! = not confirmed by another sample. Shown are actives, neighbours in structure and some others; about 4.8% of the full set was active somewhere. Unless noted, calls come from the whole dose curve; as a rule, active = well fitted curve in the direction sought with a large enough effect; inconclusive = small, poorly fitted or top-dose-only effect, or another doubt; inactive = no such curve, though single readings can be large; an effect the other way counts as inactive or inconclusive.

SMILES | USP1 inh | IL1B secr inh | ATXN2 expr inh | USP2a block | ATXN viability
Cn1ccnc1SCC(=O)Nc1ccc(SC(F)F)cc1 | - | - | . | - | -
Cc1[nH]c2ccccc2c1/C=N/Nc1nc(Nc2ccc(F)cc2)nc(N2CCOCC2)n1 | - | - | - | - | -
CC(=O)OCC1OC(Sc2cccc3cccnc23)C(OC(C)=O)C(OC(C)=O)C1OC(C)=O (stereo not given) | - | -97 | - | - | -
O=C(COc1ccccc1C(=O)O)Nc1ccc(SC(F)F)cc1 | - | - | - | - | -
N#CC(C(=O)Nc1cccc(Cl)c1)=C1Nc2ccccc2N1 | - | - | ? | - | ?
Cc1cc(C)c(S(=O)(=O)N2CCN(C(=O)CCn3nc(C)c(C)c3C)CC2)c(C)c1 | - | -84 | - | - | -
CCCOc1ccc(/C=C2/C(=O)ON=C2C)cc1OCC | - | - | - | - | -
O=C(CSc1ncnc2[nH]ncc12)Nc1nc(-c2ccc(F)c(F)c2)cs1 | - | -68 | . | - | -
CN(C)CCNC(=O)/C(=C/c1ccc(-c2ccc(Cl)cc2)o1)NC(=O)c1ccccc1 | - | -93 | - | - | -
CCN(CC)S(=O)(=O)c1ccc(N2CCOCC2)c(NC(=O)c2ccccc2)c1 | - | - | - | - | -
O=C(COc1ccccc1Cl)Nc1ccc(NC(=O)c2ccco2)cc1 | - | -59 | - | - | ?
COc1ccc(/C=C(/NC(=O)c2ccccc2)C(=O)N/N=C/c2ccc3c(c2)OCO3)cc1OC | - | -69 | - | - | -
Cc1cc(N/N=C/c2ccccc2)nc(NCc2ccccc2)n1 | - | - | - | - | -
CCOC(=O)c1c(NC(=O)COc2ccccc2)sc2c1CC(C)(C)NC2(C)C | - | - | - | - | -
CN(Cc1ccccc1OCCO)CC1CCCN(CCc2ccc(Cl)cc2)C1 (stereo not given) | - | -61.4 | . | - | .
CC(CCc1ccccc1)NC(=O)C1CCN(S(=O)(=O)N2CCCCC2)CC1 (stereo not given) | - | -56 | - | - | -
CCN(CC)c1nc(-c2ccccn2)nc(-c2ccccc2)c1C#N | - | ? | 4.47µM | - | ?
CCN(CC)C(=O)c1cc([N+](=O)[O-])cc2c1-c1ccc([N+](=O)[O-])cc1C2=C(C#N)C#N | ? | - | - | - | -
Cc1cc(/C=C2/SC(=S)N(c3cccc(Cl)c3)C2=O)c(C)n1-c1cccnc1 | - | -64 | - | . | ?
Cc1ccc(Nc2nc(Cl)nc(NC(C)(C)C)n2)cc1 | - | - | . | - | -
C[N+](C)(CCCCCC[N+](C)(C)C1c2ccccc2-c2ccccc21)C1c2ccccc2-c2ccccc21 | . | . | . | . | -
CC(C(=O)Nc1nc(-c2ccc(F)cc2)cs1)N1C(=O)C2CC=CCC2C1=O (stereo not given) | - | -81 | - | - | -
CC1CCN(C(=O)c2cc3nc(-c4ccccc4)cc(-c4ccccc4)n3n2)CC1 | - | -55 | ? | - | -
O=C(c1cccs1)N1CCN(c2nnc(-c3ccccc3)c3ccccc23)CC1 | - | -87.5 | - | - | -
CCOC(=O)CCCCC(=O)c1[nH]c(=O)[nH]c1CSc1nc(-c2ccccc2)c(C#N)c(=O)[nH]1 | - | -65.6 | - | - | -
SMILES | USP1 inh | IL1B secr inh | ATXN2 expr inh | USP2a block | ATXN viability
CN(CC(=O)Nc1ccc(Br)cc1)Cc1ccccc1 | - | -81.1 | - | - | -
CS(=O)(=O)N1CCc2cc(-c3csc(NC(=O)C(c4ccccc4)c4ccccc4)n3)ccc21 | - | - | - | - | -
C=CCN1C[C@H](C(=O)N(CCCN(C)C)C(=O)NCC)C[C@@H]2c3cccc4[nH]cc(c34)C[C@H]21 | . | . | - | . | ?
FC(F)(F)C(Oc1nc(Nc2ccc(Cl)cc2)nc(N2CCOCC2)n1)C(F)(F)F | - | -76 | - | - | -
O=C(O)CCCN1C(=O)/C(=C\C(Cl)=C\c2ccccc2)SC1=S | ? | -95.4 | ? | - | ?
CN1CCC(CO)(Cc2ccccc2)CC1 | - | - | . | - | ?
OCCCNc1nc(-c2ccc(Cl)cc2)nnc1-c1ccc(Br)cc1 | - | -78 | - | - | -
Cc1ccc(C2=N/C(=C/N3CCOCC3)C(=O)O2)cc1 | - | - | - | - | -
CC(C)(C)c1cc(C(=S)N2CCN(CCO)CC2)cc(C(C)(C)C)c1O | - | - | - | - | -
CN1CCN(c2nc3c(c(=O)n(C)c(=O)n3C)n2Cc2ccccc2F)CC1 | - | - | - | - | -
CC1CCN(CCOCCOc2ccccc2-c2ccccc2)CC1 | - | ? | - | - | ?
C[n+]1c2cc(N)ccc2cc2ccc(N)cc21 (tested in a mixture with another compound) | . | . | 3.2µM | . | .
CCCCNC(=O)C1(C)CCN1C(=O)c1cc(-c2cccs2)oc1C (stereo not given) | . | -104.2 | - | . | -
